From PubChem BioAssay (NCATS)
Results filed as inconclusive are left out. A call without a number means that no potency is given here. Calls of active or inactive are those of the source. Unless noted, calls come from the whole dose curve; as a rule, active = well fitted curve in the direction sought with a large enough effect; inconclusive = small, poorly fitted or top-dose-only effect, or another doubt; inactive = no such curve, though single readings can be large; an effect the other way counts as inactive or inconclusive.

Tests used:
[1] = qHTS for differential inhibitors of proliferation of Plasmodium falciparum line D10 (AID 1877);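 note: parasites grown with compound for 72 h before DNA staining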; note: potency is the fitted concentration of half-maximal effect
[2] = qHTS for differential inhibitors of proliferation of Plasmodium falciparum line Dd2 (AID 1882); settings: Potency: Plasmodium falciparum Dd2 proliferation inhibition; note: series mostly up to about 29 µM; nearly all actives have a fitted effect of over 65% in size
How it was run: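 Dd2-infected erythrocytes (0.3% parasitemia, 2.5% hematocrit final) incubated with compound 72 h at 37 C, 5% CO2; lysed with saponin/Triton buffer containing SYBR Green I, incubated overnight in the dark, then read by fluorescence (485/535 nm). Normalized to 0.29 uM artemisinin and DMSO.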

[3] = qHTS for differential inhibitors of proliferation of Plasmodium falciparum line HB3 (AID 1886); settings: Potency: Plasmodium falciparum HB3 proliferation inhibition;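 note: parasites grown with compound for 72 h before SYBR Green readout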; note: potency is the fitted concentration of half-maximal effect
[4] = qHTS Assay for Modulators of Human Peripheral Myelin Protein 22 (PMP22) Expression/Activity (AID 1967; active = well fitted curve in the direction sought with a large enough effect in the signal ratio; the % refers to the signal ratio)
How it was run: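 Mouse MSC80 Schwann line, Pmp22 promoter–CBG68 reporter, EF-alpha–CBR internal control. 24h compound exposure, 37 °C/5% CO2, DMEM + 10% FBS. Readout: corrected green/red luminescence ratio, normalized to untreated cells; concentration-response curves fitted and classified.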

[5] = biological target: ATP-dependent DNA helicase Q1 (Homo sapiens) (UniProt P46063); test: qHTS Validation Assay for Inhibitors of RecQ-Like Dna Helicase 1 (RECQ1) (AID 2353)
ATP-dependent DNA helicase Q1 (Homo sapiens), sequence (P46063 whole entry, looked up): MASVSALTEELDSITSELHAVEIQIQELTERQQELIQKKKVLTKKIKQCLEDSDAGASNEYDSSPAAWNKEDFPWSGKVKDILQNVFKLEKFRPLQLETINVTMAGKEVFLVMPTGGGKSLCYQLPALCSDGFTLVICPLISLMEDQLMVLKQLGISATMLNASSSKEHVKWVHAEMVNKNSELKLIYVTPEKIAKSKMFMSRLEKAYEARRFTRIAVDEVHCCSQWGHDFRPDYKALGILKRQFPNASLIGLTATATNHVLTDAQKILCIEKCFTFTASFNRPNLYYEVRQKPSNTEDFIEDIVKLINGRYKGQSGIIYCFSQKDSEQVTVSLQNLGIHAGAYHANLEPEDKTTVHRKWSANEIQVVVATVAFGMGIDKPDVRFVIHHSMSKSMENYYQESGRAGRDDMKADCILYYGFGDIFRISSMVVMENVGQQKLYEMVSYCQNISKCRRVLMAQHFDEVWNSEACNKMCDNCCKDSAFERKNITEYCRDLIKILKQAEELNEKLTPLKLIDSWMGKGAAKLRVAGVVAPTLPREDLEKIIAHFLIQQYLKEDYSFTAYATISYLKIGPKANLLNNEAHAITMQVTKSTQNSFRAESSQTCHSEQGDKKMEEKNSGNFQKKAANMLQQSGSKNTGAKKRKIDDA
How it was run: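 50 nM RECQ1T1 preincubated 15 min with compound in Tris pH 8.0 buffer with MgCl2, DTT, Tween-20 and 2.5 ug/ml poly(dI-dC); started with 200 nM TAMRA/BHQ-2 forked duplex and 2 mM ATP. Unwinding read as fluorescence (525/598 nm), two reads 2 h apart.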

[6] = biological target: RecQ-like DNA helicase BLM (Homo sapiens) (UniProt P54132); test: qHTS Validation Assay for Inhibitors of Bloom's syndrome helicase (BLM) (AID 2364); note: potency is the fitted concentration of half-maximal effect
RecQ-like DNA helicase BLM (Homo sapiens), sequence (P54132 whole entry, looked up): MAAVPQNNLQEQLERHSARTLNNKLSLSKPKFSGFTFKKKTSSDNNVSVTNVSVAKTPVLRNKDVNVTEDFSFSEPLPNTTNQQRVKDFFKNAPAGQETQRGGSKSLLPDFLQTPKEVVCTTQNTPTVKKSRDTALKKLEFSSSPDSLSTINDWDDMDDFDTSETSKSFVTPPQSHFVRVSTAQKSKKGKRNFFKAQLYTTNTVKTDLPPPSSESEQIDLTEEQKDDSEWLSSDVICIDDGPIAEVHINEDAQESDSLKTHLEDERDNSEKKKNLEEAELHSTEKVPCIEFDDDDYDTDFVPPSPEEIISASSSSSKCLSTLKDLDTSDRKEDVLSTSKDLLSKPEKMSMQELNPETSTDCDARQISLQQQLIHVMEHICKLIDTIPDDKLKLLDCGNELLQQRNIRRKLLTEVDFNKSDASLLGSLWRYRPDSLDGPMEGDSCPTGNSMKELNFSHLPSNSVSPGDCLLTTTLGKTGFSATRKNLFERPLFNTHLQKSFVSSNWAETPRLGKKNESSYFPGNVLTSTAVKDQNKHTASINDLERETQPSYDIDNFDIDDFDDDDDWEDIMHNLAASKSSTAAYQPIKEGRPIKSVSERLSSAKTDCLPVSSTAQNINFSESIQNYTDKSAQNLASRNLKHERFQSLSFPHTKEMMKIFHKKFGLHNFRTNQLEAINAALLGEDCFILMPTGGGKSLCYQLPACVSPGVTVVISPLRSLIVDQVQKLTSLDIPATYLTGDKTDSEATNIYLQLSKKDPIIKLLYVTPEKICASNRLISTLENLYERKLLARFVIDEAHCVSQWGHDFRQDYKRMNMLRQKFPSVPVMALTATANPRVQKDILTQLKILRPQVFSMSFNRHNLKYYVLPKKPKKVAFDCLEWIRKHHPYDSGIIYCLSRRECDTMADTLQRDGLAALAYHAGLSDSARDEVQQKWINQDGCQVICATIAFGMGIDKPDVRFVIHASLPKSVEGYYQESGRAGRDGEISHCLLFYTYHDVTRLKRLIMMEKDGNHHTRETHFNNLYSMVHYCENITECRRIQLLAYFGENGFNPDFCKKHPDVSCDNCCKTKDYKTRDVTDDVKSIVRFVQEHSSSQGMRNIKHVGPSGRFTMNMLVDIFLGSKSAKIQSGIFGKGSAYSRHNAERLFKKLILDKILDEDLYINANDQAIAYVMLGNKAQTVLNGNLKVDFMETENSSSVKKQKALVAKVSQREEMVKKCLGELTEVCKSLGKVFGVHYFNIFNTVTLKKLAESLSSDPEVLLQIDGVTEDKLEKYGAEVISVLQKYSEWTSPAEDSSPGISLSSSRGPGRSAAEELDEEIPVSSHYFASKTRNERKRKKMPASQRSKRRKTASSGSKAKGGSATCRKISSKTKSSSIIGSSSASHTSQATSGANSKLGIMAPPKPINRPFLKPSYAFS
How it was run: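 Forked 20-bp duplex substrate (200 nM, TAMRA/BHQ-2) plus 2 mM ATP added after 15 min compound preincubation with 50 nM enzyme, pH 8.0, poly(dI-dC) 2.5 ug/ml. Strand separation followed by fluorescence (525/598 nm) over 2 h, normalized to enzyme-free and DMSO controls.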

[7] = biological target: Ferritin light chain (Equus caballus) (UniProt P02791); test: qHTS Validation Assay for Identification of Novel General Anesthetics (AID 2323); note: series mostly up to about 77 µM
Ferritin light chain (Equus caballus), sequence (P02791 2-175 limits assumed): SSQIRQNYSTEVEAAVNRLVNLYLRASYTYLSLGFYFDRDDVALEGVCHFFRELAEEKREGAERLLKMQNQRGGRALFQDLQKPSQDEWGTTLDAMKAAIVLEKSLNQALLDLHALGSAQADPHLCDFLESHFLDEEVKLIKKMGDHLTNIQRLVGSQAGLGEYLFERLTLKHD
How it was run: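 10 uM horse-spleen apoferritin + 1-AMA (50% saturated, PBS); cpd pin-transferred, 10 min RT. Ex 380/Em 535 nm endpoint. Activity normalized between free 1-AMA and 1-AMA/apoferritin; 4-parameter Hill fit of concentration-response.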

[8] = qHTS for differential inhibitors of proliferation of Plasmodium falciparum line W2 (AID 1883); settings: Potency: Plasmodium falciparum W2 proliferation inhibition;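 note: parasites grown with compound for 72 h before lysis and staining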; note: potency is the fitted concentration of half-maximal effect

| SMILES | Potency [1] | Potency [2] | Potency [3] | outcome [4] | Potency [5] | Potency [6] | Potency [7] | Potency [8] |
| --- | --- | --- | --- | --- | --- | --- | --- | --- |
| NC(=O)c1cc[n+](CC2=C(C(=O)O)N3C(=O)[C@@H](NC(=O)[C@@H](c4ccccc4)S(=O)(=O)[O-])[C@H]3SC2)cc1 | inactive | inactive | inactive | inactive | inactive | inactive | – | – |
| O=C(O)c1cc2cc(F)ccc2[nH]1 | inactive | inactive | – | inactive | inactive | inactive | inactive | – |
| Nc1ccc2c3c(cccc13)C(=O)NC2=O | inactive | inactive | inactive | – | – | – | inactive | – |
| CCCc1c(-c2ccc(O)cc2)nn(-c2ccc(O)cc2)c1-c1ccc(O)cc1 | inactive | inactive | inactive | – | inactive | – | inactive | – |
| COc1cc(CNC(=O)CCCCCCC(C)C)ccc1O | inactive | inactive | inactive | – | inactive | – | – | – |
| [N-]=[N+]=Nc1ccc(C(=O)CSC[C@H](NC(=O)CC[C@H](N)C(=O)O)C(=O)NCC(=O)O)cc1 | inactive | inactive | inactive | – | – | 28.2 µM (active) | – | – |
| O=c1[nH]c2cc(Cl)ccc2c(O)c1-c1ccc(Oc2ccccc2)cc1 | inactive | inactive | inactive | inactive | inactive | – | inactive | – |
| COCc1nc2c([nH]1)c(=O)n(C)c(=O)n2CC(C)C | inactive | inactive | inactive | inactive | inactive | – | inactive | – |
| NCCCNCCCCNCCCN | inactive | inactive | inactive | – | inactive | inactive | – | – |
| Nc1ccc(N2C(=O)c3ccccc3C2=O)c(Cl)c1 | inactive | inactive | inactive | – | inactive | inactive | inactive | – |
| CNC(=O)c1cc2c(cn1)[nH]c1ccccc12 | inactive | inactive | – | – | inactive | inactive | inactive | 12.6 µM (active) |
| c1ccc(C2CN3CCSC3=N2)cc1 (stereo not given) | inactive | inactive | inactive | – | inactive | inactive | inactive | – |
| C[C@H](O)C(=O)C1=Nc2c(nc(N)[nH]c2=O)NC1 | inactive | inactive | inactive | inactive | inactive | – | – | – |
| CNCCNS(=O)(=O)c1cccc2cnccc12 | inactive | inactive | inactive | – | inactive | inactive | inactive | – |
| N=S(=O)(O)Cc1noc2ccccc12 | inactive | inactive | inactive | inactive | inactive | – | inactive | – |
| N=C(N)SCCc1cnc[nH]1 | inactive | inactive | inactive | inactive | inactive | inactive | inactive | – |
| O=C1C2C=CC=CC2=NC(=S)N1CCN1CCC(=C(c2ccc(F)cc2)c2ccc(F)cc2)CC1 (stereo not given) | inactive | inactive | – | – | inactive | – | inactive | 10 µM (active) |
| CCCCCCCCCCC/C=C\C(C)(C)/C=C\CCCC(=O)O | inactive | inactive | inactive | inactive | – | 25.1 µM (active) | – | – |
| N#Cc1cc2nc(O)c(O)nc2cc1[N+](=O)[O-] | inactive | inactive | inactive | inactive | inactive | – | inactive | – |
| CCCCOc1cc(CC2CNC(=O)N2)ccc1OC (stereo not given) | inactive | inactive | inactive | inactive | inactive | inactive | inactive | – |

| SMILES | Potency [1] | Potency [2] | Potency [3] | outcome [4] | Potency [5] | Potency [6] | Potency [7] | Potency [8] |
| --- | --- | --- | --- | --- | --- | --- | --- | --- |
| O=C(O)/C(=C/c1c(C(=O)O)[nH]c2cc(Cl)cc(Cl)c12)c1ccccc1 | inactive | inactive | inactive | – | inactive | – | inactive | – |
| COc1cc(N)c(Cl)cc1C(=O)OCCN1CCCCC1 | inactive | inactive | inactive | inactive | inactive | inactive | inactive | – |
| CCSC(=N)N | inactive | inactive | inactive | inactive | inactive | – | inactive | – |
| Oc1cc(O)c2c(c1)O[C@H](c1ccc(O)c(O)c1)[C@@H](O)C2 | inactive | inactive | inactive | – | inactive | – | inactive | – |
| CC(N)(Cc1ccc(O)c(O)c1)C(=O)O (stereo not given) | inactive | inactive | inactive | – | inactive | – | – | – |
| C#CC(N)CCC(=O)O (stereo not given) | inactive | inactive | inactive | inactive | inactive | inactive | inactive | – |
| O=c1onc2n1-c1cc(Br)ccc1OC2 | inactive | inactive | inactive | – | inactive | – | – | – |
| CCCCCC[C@@H]([C@@H](C)O)n1cnc2c(N)ncnc21 | inactive | inactive | inactive | inactive | inactive | – | inactive | – |
| CC1CCN=C(N)S1 (stereo not given) | inactive | – | inactive | – | inactive | – | – | 11.2 µM (active) |
| NC(=O)CNCCC(c1ccccc1)c1ccccc1 | inactive | – | inactive | – | inactive | – | inactive | 2.24 µM (active) |
| O=c1ccn([C@@H]2O[C@H](COP(=O)(O)OP(=O)(O)O)[C@@H](O)[C@H]2O)c(=O)[nH]1 | inactive | – | inactive | – | inactive | – | inactive | inactive |
| O=C1Cc2c([nH]c3ccc(Br)cc23)-c2ccccc2N1 | 11.2 µM (active) | – | 12.6 µM (active) | – | inactive | – | inactive | 10 µM (active) |
| Cn1c(=O)c2[nH]c(C3CCCC3)nc2n(C)c1=O | inactive | inactive | – | – | inactive | inactive | inactive | – |
| CN1CCC2(CCN3CCc4c(oc5ccccc45)C3C2)N(C)C1=O (stereo not given) | inactive | inactive | – | – | inactive | – | – | – |
| CC1CNCCN1S(=O)(=O)c1cccc2cnccc12 (stereo not given) | inactive | – | inactive | – | inactive | inactive | inactive | 7.08 µM (active) |
| CN(C)CCC(c1ccc(Br)cc1)c1ccccn1 (stereo not given) | inactive | – | inactive | inactive | inactive | inactive | – | 0.891 µM (active) |
| CC(=O)N[C@@H](Cc1c[nH]c2ccccc12)C(=O)OCc1cc(C(F)(F)F)cc(C(F)(F)F)c1 | inactive | – | inactive | inactive | inactive | – | – | inactive |
| Cn1cc(C(F)(F)F)nc1-c1ccc(OCC(O)CNCCOc2ccc(O)c(C(N)=O)c2)cc1 (stereo not given) | 3.16 µM (active) | – | 5.62 µM (active) | – | inactive | inactive | inactive | 10 µM (active) |
| CN(C)S(=O)(=O)c1ccc2c(c1)/C(=C/c1cc3c([nH]1)CCCC3)C(=O)N2 | 3.55 µM (active) | – | 3.98 µM (active) | – | inactive | – | – | 3.55 µM (active) |
| CCCC(=O)NCCc1c2n(c3ccc(OC)cc13)CCCc1ccccc1-2 | 12.6 µM (active) | – | 11.2 µM (active) | – | inactive | – | – | 7.94 µM (active) |

| SMILES | Potency [1] | Potency [2] | Potency [3] | outcome [4] | Potency [5] | Potency [6] | Potency [7] | Potency [8] |
| --- | --- | --- | --- | --- | --- | --- | --- | --- |
| COc1ccc2c(c1)c(CC(=O)O)c(C)n2C(=O)c1ccccc1 | inactive | – | inactive | inactive | inactive | – | inactive | inactive |
| CCCn1c(=O)c2[nH]c(-c3ccc(S(=O)(=O)O)cc3)nc2n(CCC)c1=O | inactive | inactive | – | inactive | inactive | inactive | – | – |
| Oc1ccc(Cn2cc[nH]c2=S)cc1 | inactive | – | inactive | inactive | inactive | – | inactive | inactive |
| CCCOC(=O)c1c(-c2ccccc2)nc(CC)c(C(=O)SCC)c1CCC | 12.6 µM (active) | – | 17.8 µM (active) | – | inactive | – | inactive | 10 µM (active) |
| c1ccc(CN2CCC3(CCCc4ccccc43)CC2)cc1 | 12.6 µM (active) | – | 7.94 µM (active) | – | inactive | – | inactive | 4.47 µM (active) |
| COC(=O)C(N)Cc1ccc(Cl)cc1 (stereo not given) | inactive | – | inactive | – | inactive | inactive | inactive | inactive |
| CC1=C(C(=O)O)N2C(=O)[C@@H](NC(=O)C(N)C3=CCC=CC3)[C@H]2SC1 (stereo not given in full) | inactive | – | inactive | – | inactive | – | inactive | inactive |
| CC(N)=NCCCC[C@@H](N)C(=O)O | inactive | – | inactive | inactive | inactive | – | inactive | inactive |
| NC(Cc1cccc(-c2ccccc2CP(=O)(O)O)c1)C(=O)O (stereo not given) | inactive | – | inactive | inactive | inactive | inactive | inactive | inactive |
| C[C@@H](NCCc1ccc(O)cc1)[C@@H](O)c1ccc(O)cc1 | inactive | – | inactive | inactive | inactive | inactive | – | inactive |
| O=C(O)Cc1c[nH]c2ccc(O)cc12 | inactive | inactive | – | – | inactive | inactive | inactive | – |
| Nc1ncnc2c1ncn2C1CCCC1 | inactive | inactive | – | – | inactive | – | inactive | – |
| Nc1ccc(-c2ccc3ccccc3n2)cc1 | inactive | inactive | – | – | inactive | – | inactive | – |
| NS(=O)(=O)c1cccc2c1c([N+](=O)[O-])cc1nc(O)c(O)nc12 | inactive | – | inactive | inactive | inactive | – | inactive | 11.2 µM (active) |
| C=CCn1c(=O)c2c(nc(-c3ccc(S(=O)(=O)O)cc3)n2C)n(C)c1=O | inactive | – | inactive | inactive | inactive | – | – | inactive |
| O=C(O)C1=CCCN(CCON=C(c2ccccc2)c2ccccc2)C1 | inactive | – | inactive | – | inactive | – | inactive | 5.62 µM (active) |
| CNc1ncnc2c1ncn2[C@H]1C[C@H](OP(=O)(O)O)[C@@H](COP(=O)(O)O)O1 | inactive | – | inactive | inactive | inactive | – | inactive | inactive |
| C[C@H](NC(=O)/C(C#N)=C/c1ccc(O)c(O)c1)c1ccccc1 | 12.6 µM (active) | – | 12.6 µM (active) | – | inactive | – | – | 10 µM (active) |
| NC1(C(=O)O)CCc2cc(C(=O)O)ccc21 (stereo not given) | inactive | – | inactive | inactive | inactive | – | inactive | inactive |
